Results published in PubChem BioAssay (NCI).
About 83,000 compounds went through this panel and 20% of them were active in at least one assay; those are over-represented in the sample as a whole.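 Step 1: grow cells in 96-well plates. Step 2: add test compound at a single concentration. Step 3: incubate 48 h. Step 4: record percent growth.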 Activity calls are given as the source filed them. How the source made its calls: active means growth percent below 10; inactive means the rest.

Assays:
Assay in all cases: NCI-60 one-dose screen, 48 h (100 = growth as untreated, 0 = no growth, -100 = all killed)
Settings in all cases: 10 µM unless noted
[1] = system: EKVX NSCLC
[2] = system: SN12C renal
[3] = system: UO-31 renal
[4] = system: TK-10 renal
[5] = system: ACHN renal
[6] = system: A498 renal
[7] = system: CCRF-CEM leukemia
[8] = system: MOLT-4 leukemia
[9] = system: SR leukemia

Measured: growth

COc1ccc(/C=C(/C(=O)N2CCCC2)c2cc(OC)c(OC)c(OC)c2)cc1
inactive: [1] 73.1% | [2] 48.1% | [3] 44.5% | [4] 71.3% | [5] 54.5% | [6] 13.4% | [7] 14% | [8] 32.6% | [9] 19.7%

COC1=CC=CC2(OC)C3(O)CCCc4cccc(c43)N3C(=O)COC132 (stereo unspecified)
inactive: [1] 98.6% | [2] 101% | [3] 82.1% | [4] 96.7% | [5] 105% | [6] 98.4% | [7] 94.8% | [8] 97.8% | [9] 109%

CCCCCCN1C(=O)CN=C1Nc1ccc2cc3ccc(NC4=NCC(=O)N4CCCCCC)cc3nc2c1
inactive: [1] 56.9% | [2] 26.7% | [3] 51.7% | [4] 75.9% | [5] 67.6% | [6] 104% | [7] 12%
active: [8] 9.83% | [9] 0.413%

Nc1cccc(C(=O)Nc2ccc3c(O)c(N=Nc4ccc(N=Nc5ccc(S(=O)(=O)O)cc5)cc4)c(S(=O)(=O)O)cc3c2)c1
inactive: [1] 103% | [2] 106% | [3] 90.2% | [4] 101% | [5] 105% | [6] 105% | [7] 96.6% | [8] 84.6% | [9] 77.4%

COc1ccc(C2=NN(c3ccc(S(N)(=O)=O)cc3)C(c3ccc(Cl)cc3)C2)c(O)c1 (stereo unspecified)
inactive: [1] 56% | [2] 73% | [3] 60.3% | [4] 53.7% | [5] 65% | [6] 47.2% | [7] 26.8% | [8] 32.5% | [9] 16.1%

COc1ccc2nc(-c3ccc(Cl)cc3)cc(-c3nnc(SC/C(=N/O)c4ccccc4)o3)c2c1
inactive: [1] 72.8% | [2] 17.5% | [3] 89.7% | [4] 75% | [5] 47.5% | [6] 63.5% | [7] 54.1% | [8] 52.5%
active: [9] 7.97%

CCCCOc1nc2ccc(C)cc2cc1/C=C/C(=O)/C=C/c1ccc2c(c1)OCO2
inactive: [1] 102% | [2] 89.2% | [3] 75% | [4] 113% | [5] 103% | [6] 106% | [7] 75.9% | [8] 81.5% | [9] 42.9%

N#Cc1ccc(Oc2ccc3ccc(=O)oc3c2)cc1
inactive: [1] 110% | [2] 105% | [3] 99.1% | [4] 116% | [5] 98.2% | [6] 99% | [7] 101% | [8] 100% | [9] 82.9%

CSc1nc(-c2cccs2)c2c(N)[nH]nc2n1
inactive: [1] 73.1% | [2] 109% | [3] 84.1% | [4] 93.4% | [5] 101% | [6] 66.7% | [7] 109% | [8] 87% | [9] 73.3%

O=C1C(=O)c2c(nc3ccc(C(F)(F)F)cn23)-c2ccccc21
active: [1] -72.5% | [2] -84.4% | [3] -97.5% | [4] -97.3% | [5] -99.1% | [6] -92.9% | [7] 0.668% | [8] -33.1% | [9] -5.53%

CNc1cccc2c1C(=O)c1cccc(N)c1C2=O
inactive: [1] 37.9% | [2] 91% | [3] 62.1% | [4] 25.8% | [5] 72.2% | [6] 65% | [7] 20.5% | [8] 29.4%
active: [9] 9.01%

Oc1ccccc1-c1nc2c3ccccc3c3ccccc3c2o1
inactive: [1] 78.8% | [2] 83% | [3] 61% | [4] 162% | [5] 91.1% | [6] 114% | [7] 82.1% | [8] 95.3% | [9] 73.7%

CCN(CC)CC#CCOC(=O)[C@]1(C)CCC[C@]2(C)[C@H]3C[C@H]4C(C(C)C)=C[C@]3(CC[C@H]21)[C@@H]1C(=O)CCC(=O)[C@@H]14
inactive: [1] 55.9% | [2] 57.1% | [3] 50.9% | [4] 95.4% | [5] 72.5% | [6] 102% | [7] 20.5% | [8] 10.7% | [9] 10.2%

CCCCc1nc(Cl)c(C2CC(c3ccc(Cl)cc3)=NN2c2cc(Cl)cc(Cl)c2)[nH]1 (stereo unspecified)
inactive: [1] 57.8% | [2] 45.4% | [3] 52.7% | [4] 94.2% | [5] 14.2% | [6] 84% | [7] 51.6% | [9] 61.8%

O=C(NC[C@H](O)CN1CCc2ccccc2C1)c1cc(NC2COC2)ncn1
inactive: [1] 111% | [2] 95.5% | [3] 78.2% | [4] 96.4% | [5] 95.9% | [6] 116% | [7] 98.3% | [8] 88% | [9] 97.2%

CN1C(=O)c2cc(Cl)nc3c(NC(=O)c4cccc(Cl)c4)c(Cl)c(NC(=O)c4cccc(Cl)c4)c1c23
active: [2] -43.2% | [3] -61.8% | [5] -61.7% | [7] 7.27% | [8] -19.9% | [9] -44.7%
inactive: [1] 27.4% | [4] 39.9% | [6] 96.6%

O=C1NN(c2ccccc2)C(c2ccc3c(c2)OCO3)N2CCC[C@@H]12 (stereo partly specified)
inactive: [1] 102% | [2] 110% | [3] 85.4% | [4] 92.2% | [5] 101% | [6] 97.5% | [7] 108% | [8] 102% | [9] 92.1%

COc1cc(C2=NN(c3ccccc3)C(c3cccc(Nc4ccnc5cc(C(F)(F)F)ccc45)c3)C2)cc(OC)c1OC (stereo unspecified)
inactive: [1] 85.2% | [2] 97.1% | [3] 61.4% | [4] 78.2% | [5] 95.2% | [6] 89.9% | [7] 84.1% | [8] 65.3% | [9] 56.9%
